Screening results as filed in PubChem.
D1 antagonist: Antagonist of Human D 1 Dopamine Receptor: qHTS; activity change, negative = inhibition, % at 10 µM; HEK293 TREx D1 cells, calcium flux, dopamine EC80; active compounds read low; AID 504652, 2011; hit rate 3.2% among 360,000; D(1A) dopamine receptor (Homo sapiens), P21728; in the data active means activity change below about -30%; further: on the % scale 0 is the no-effect control and ±100 the full control effect
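Inducible Hek293 Trex D1 cells (tetracycline, overnight, 30 C). Calcium dye 30–90 min RT. Antagonist mode: EC80 dopamine added after 180 s compound read.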
Eya2 phos inh: qHTS Assay for Inhibitors of the Phosphatase Activity of Eya2; Protein phosphatase EYA2 (Homo sapiens), O00167; Potency, µM (highest dose often 76.9 µM), for the others: at the top dose activity, negative = inhibition, most hits filed as inhibitors; hit rate 0.006% among 330,000; AID 488837, 2010; recombinant Eya2, OMFP fluorescence dephosphorylation (OMFP is methylfluorescein phosphate); further: potency means the concentration at half of the fitted maximal effect; on the % scale 0 is the no-effect control and ±100 the full control effect
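Eya2 protein (added as 0.2 uM solution) was preincubated with compound for 10 min at ambient temperature in 50 mM HEPES pH 7.5, 50 mM NaCl, 5 uM MgCl2, 0.05% BSA, 1 mM DTT. OMFP (added at 50 uM) then reacted 10 min; fluorescence read at 485/525 nm.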
USP2a inh: qHTS Assay for Inhibitors of Ubiquitin-specific Protease USP2a Using CHOP2 as the Reporter; USP2 core, Ub-CHOP2 coupled fluorogenic reporter, 485/531; Potency, µM (top dose mostly 38.3 µM), for the others: at the top dose activity change, negative = inhibition, actives largely listed as inhibitors; hit rate 0.01% among 330,000;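 further: potency means the concentration at half of the fitted maximal effect; plate controls were DMSO wells for no effect and full inhibition by NEM control for full effect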
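Deubiquitinase activity read as fluorescence (485/531 nm) after Ub-CHOP2 cleavage activates the enterokinase reporter on its substrate; USP2 core 10nM, Ub-CHOP2 and substrate 25nM each, 30min compound preincubation then 60min RT; data normalized to NEM, curves fitted.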
D1 ag: Allosteric Agonists of the Human D1 Dopamine Receptor: qHTS | hit rate 1% among 360,000 | D(1A) dopamine receptor (Homo sapiens), P21728 | activation, % at 2 µM | AID 504660, 2011 | HEK293 T-REx D1 cells, calcium flux, agonist mode; in the data active means activation above about 30%; further: 0% is about no effect
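Tetracycline-induced HEK293 TREx D1 cells, force-coupled to calcium signalling, were dye-loaded with a no-wash calcium kit. Compound was pin-added after a 10 s baseline. Fluorescence was read kinetically at 1 cycle/s for 180 s, with calcium rises flagged as agonism.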
D1 potentiator: Potentiators of Human D1 Dopamine Receptor: qHTS. potentiation, % at 10 µM. D(1A) dopamine receptor (Homo sapiens), P21728. hit rate 0.036% among 360,000. HEK293 TREx D1 cells, calcium flux, dopamine EC20 potentiation; in the data active means potentiation above about 30%; further: 0% is about no effect
GALK inh: qHTS Assay for Inhibitors of Human Galactokinase (GALK); Purified GALK, Kinase-Glo residual ATP luminescence; Potency, µM (doses to about 57.5 µM), for the others: at the top dose activity change, negative = inhibition, hits mostly inhibitors; hit rate 0.007% among 270,000; further: potency means the concentration at half of the fitted maximal effect; on the % scale 0 is the no-effect control and ±100 the full control effect
Target sequence (P51570 whole entry, looked up): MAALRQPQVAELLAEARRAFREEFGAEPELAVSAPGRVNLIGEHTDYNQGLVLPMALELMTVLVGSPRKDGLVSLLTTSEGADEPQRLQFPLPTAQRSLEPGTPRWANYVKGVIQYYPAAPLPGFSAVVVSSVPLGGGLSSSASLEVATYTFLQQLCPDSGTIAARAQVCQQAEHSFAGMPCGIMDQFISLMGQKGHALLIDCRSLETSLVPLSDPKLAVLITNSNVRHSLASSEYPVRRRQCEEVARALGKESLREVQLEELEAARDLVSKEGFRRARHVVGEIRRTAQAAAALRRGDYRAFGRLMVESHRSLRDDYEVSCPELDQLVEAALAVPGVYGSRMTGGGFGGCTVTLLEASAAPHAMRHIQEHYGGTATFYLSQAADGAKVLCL
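Quantitative HTS: GALK 5 nM, ATP 35 uM, galactose 100 uM, 1 h room temperature, then luciferase-based ATP detection.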
* = called active by the depositor; ? = inconclusive; . = not tested or not shown; ! = not confirmed by another sample. Most compounds without a hit are left out; they make up all but 3.9% or so of the library. Unless noted, the call rests on the fitted dose curve; in most records, active means well fitted inhibition curve with a large enough effect; inconclusive means small, poorly fitted or top-dose-only effect, or effect the other way; inactive means flat fitted curve, though single readings scatter.

SMILES	D1 antagonist	Eya2 phos inh	USP2a inh	D1 ag	D1 potentiator	GALK inh
CCC(C)NC(=O)COC(=O)c1cc([N+](=O)[O-])ccc1Sc1nc(C)cs1 (configuration not stated)	-13	-14%	1%	1	-4	-3%
N=c1oc2c3c4c(cc2cc1C(=O)Nc1ccccc1)CCCN4CCC3	-88*	?	?	385*	-8	2%
COc1ccccc1C1CC(c2ccccc2)=NN1S(=O)(=O)c1ccccc1 (configuration not stated)	-34*	-1%	-1%	4	2	0%
Cc1cc(Oc2nc3ccccn3c(=O)c2/C=C(\C#N)C(=O)NC2CCS(=O)(=O)C2)ccc1Cl (configuration not stated)	-30*	8%	1%	-1	-7	4%
Cc1ccc(NC(=O)C(=O)NCCN2CCN(C(=S)Nc3ccccc3)CC2)cc1	-34*	5%	6%	4	-3	0%
CN(C)CCNC(=O)C(=O)Nc1ccc2c(c1)N(S(=O)(=O)c1cccs1)CCC2	-6	15%	0%	56*	-1	.
Cc1ccc(S(=O)(=O)N2CCN(Cc3nc4ccc(C)cc4o3)CC2)c(C)c1	29	.	.	-1	1	.
Oc1ccc(/C=N/n2c(C3CCCCC3)n[nH]c2=S)c(O)c1	-5	-7%	4%	5	-7	1%
OCCNCCCCOc1ccc(OCc2ccccc2)cc1	-31*	-3%	1%	46*	-14	0%
Cc1ccccc1CNC(=O)C1CCCN(c2nnc(C)c3c(C)n(-c4ccccc4)nc23)C1 (configuration not stated)	16	-2%	0%	11	46*	12%
Clc1ccc2oc(-c3cccnc3)nc2c1	-37*	-9%	1%	6	-2	-1%
CC1=C(C(=O)N2CCN(c3cccc(Cl)c3)CC2)C2(CCCCC2)OC1=O	2	.	.	0	-1	.
CCn1c(SCC(=O)NCc2cccs2)nnc1-c1cccs1	-39*	8%	-2%	4	4	0%
CCC1CCCCN1CCCNC(=O)c1sc2nc(C)cc(C)c2c1-n1cccc1 (configuration not stated)	6	.	.	-1	-2	.
O=C(Nc1cc(-c2ccc(F)c(F)c2)no1)c1ccccc1F	-1	.	.	-3	0	.
COc1ccc(CNS(=O)(=O)c2cc(C(=O)Nc3cc(Cl)cc(Cl)c3)ccc2F)cc1	4	.	.	5	0	.
NS(=O)(=O)c1ccc(NC(=O)COc2ccc(C(=O)c3ccc(F)cc3)cc2)cc1	-27	9%	-1%	4	-13	-1%
CCc1cccc(CC)c1NC(=O)CN(C)S(=O)(=O)c1ccc2c(c1)n(C)c(=O)c(=O)n2C	-7	.	.	1	-3	.
O=C(NC1CCCC1)c1cc2cc(Br)ccc2o1	-78*	-3%	-5%	4	-15	-2%
C/C=C(\C)CN1CCN(c2ccccc2)CC1	-24	23%	0%	3	-2	0%
COc1cc(OC)c(NC(=O)c2c(N3CCCC3=O)c3cc(C)ccc3n2C)cc1Cl	-88*	.	.	-2	-4	.
Cc1ccc(OCC(=O)N(Cc2ccc(Cl)cc2)Cc2ccco2)cc1C	6	.	.	22	0	.
CCCCNc1ccc2c3c(cccc13)C(=O)N(CCCC)C2=O	-71*	?	?	700*	4	6%
COc1ccc(CNC(=O)Cn2c(=O)oc3cc(S(=O)(=O)N4CCCC4)ccc32)cc1	-41*!	-5%	3%	11	-1	-6%
N#C/C(=C\c1c(Oc2ccc(Br)cc2)nc2ccccn2c1=O)c1nc2ccccc2s1	-11	.	.	17	-3	.
SMILES	D1 antagonist	Eya2 phos inh	USP2a inh	D1 ag	D1 potentiator	GALK inh
CCOc1cc(/C=C2/NC(=O)N(Cc3ccccc3F)C2=O)ccc1O	-7	-15%	0%	-1	-8	-2%
O=C(/C=C/c1ccccc1)Nc1cccnc1Oc1ccccc1F	-39*	6%	-1%	9	0	0%
Cc1ccc2nc3c(cc(C#N)c(=O)n3-c3nnc(SCc4ccccc4Cl)s3)c(=O)n2c1	1	.	.	-1	-2	.
Nc1cccnc1Oc1ccccc1F	28	11%	0%	2	1	13%
COC(=O)c1ccc(NS(=O)(=O)c2ccc(Cl)cc2)o1	-7	9%	3%	5	-1	0%
Cc1ccc(NC(=O)CSc2n[nH]c(N)n2)cc1S(=O)(=O)N1CCOCC1	-64*	-3%	0%	0	0	3%
Cc1cc(N2CCCCC2)nc2ccc(NC(=O)/C=C/c3ccc(OCCC(C)C)cc3)cc12	4	.	.	0	0	.
O=C(NCc1ccccc1F)C(=O)NCC(c1ccco1)S(=O)(=O)c1ccccc1 (configuration not stated)	.	.	.	10	1	.
O=C(c1ccc(OC2CCN(CCc3ccccc3)CC2)cc1)N1CCC(CO)CC1	-44*	2%	5%	14	-14	-1%
Cc1ccccc1C1C(C#N)=C2N=C(N)c3c(sc4c3CCCCC4)N2C2=C1C(=O)CCC2 (configuration not stated)	-42*	1%	-4%	2	-2	-1%
Cc1cc2c(s1)c1cnn(Cc3ccc(-n4cncn4)cc3)c(=O)c1n2C	5	.	.	1	-3	.
Cc1ccc(C)c(N2CCN(CCCNC(=O)c3ccc4nc(CCc5ccccc5)oc4c3)CC2)c1	2	.	.	23	1	.
O=C(Nc1cccc(F)c1)Nc1ccccn1	-37*	?	0%	0	-5	-3%
Cc1onc(-c2c(F)cccc2Cl)c1C(=O)c1ccc(F)cc1	-55*	7%	4%	8	0	0%
COC(=O)CCNC(=O)NC(CCC(C)C)c1c(-n2cccc2)sc2c1CCN(C)C2 (configuration not stated)	-2	.	.	5	-1	.
CC1(c2ccc(OC(F)F)cc2)NC(=O)N(CC(=O)Nc2ccccc2)C1=O (configuration not stated)	-59*	-23%	3%	59*	2	5%
O=C(CSc1nc2ccccc2s1)N1c2ccccc2Sc2ccc(C(F)(F)F)cc21	8	12%	-7%	4	3	3%
